From PubChem BioAssay
RORgamma inh: qHTS for inhibitors of ROR gamma transcriptional activity | Drosophila S2 Gal4-RORgamma UAS-luciferase reporter, 20 h | Potency, µM (series often up to 53.6 µM), inactives show at the top dose activity change, negative = inhibition, usual class: inhibitors | 5.4% of 310,000 active; also: nearly all actives have a fitted effect of over 60% in size
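Drosophila Schneider cells stably carrying a metallothionein-driven Gal4 DBD–ROR gamma fusion and a UAS-Photinus luciferase reporter were exposed to compound for 1 hr, then induced with copper sulfate (700 uM final) for 20 hr at ambient temperature before luminescence reading.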
TDP1 inh: qHTS Assay for Inhibitors of Tyrosyl-DNA Phosphodiesterase (TDP1); Tyrosyl-DNA phosphodiesterase 1 (Homo sapiens), Q9NUW8; recombinant TDP1, AlphaScreen DNA substrate cleavage; Potency, µM (highest dose often 130 µM), inactives show top-dose activity change, negative = inhibition, actives largely listed as inhibitors; 0.28% of 350,000 active; also: nearly all actives have a fitted effect of over 40% in size
Target sequence (Q9NUW8 whole entry, looked up): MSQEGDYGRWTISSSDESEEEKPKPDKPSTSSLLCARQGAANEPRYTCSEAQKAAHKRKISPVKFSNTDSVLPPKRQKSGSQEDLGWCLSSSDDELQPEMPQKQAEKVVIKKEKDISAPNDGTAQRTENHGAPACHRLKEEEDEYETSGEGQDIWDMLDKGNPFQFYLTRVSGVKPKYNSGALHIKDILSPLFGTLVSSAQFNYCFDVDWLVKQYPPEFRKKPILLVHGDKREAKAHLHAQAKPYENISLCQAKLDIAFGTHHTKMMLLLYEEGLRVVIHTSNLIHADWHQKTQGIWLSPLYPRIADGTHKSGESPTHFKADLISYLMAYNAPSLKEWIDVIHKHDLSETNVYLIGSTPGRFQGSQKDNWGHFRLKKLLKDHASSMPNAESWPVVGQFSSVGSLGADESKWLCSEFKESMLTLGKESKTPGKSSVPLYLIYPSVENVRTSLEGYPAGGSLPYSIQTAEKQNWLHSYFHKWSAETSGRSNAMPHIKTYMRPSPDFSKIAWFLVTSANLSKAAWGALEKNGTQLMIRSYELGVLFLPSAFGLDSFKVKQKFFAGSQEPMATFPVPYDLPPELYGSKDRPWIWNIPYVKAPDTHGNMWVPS
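Recombinant E. coli-expressed Tdp1 (1 nM) preincubated with compound 15 min at RT, then 5'-biotin/3'-phosphotyrosine-FITC DNA substrate (15 nM) added for 5 min. AlphaScreen beads (10 ug/ml) added, 10 min RT; tyrosine-FITC cleavage read as signal loss.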
TDP1 cell noCPT: qHTS for Inhibitors of human tyrosyl-DNA phosphodiesterase 1 (TDP1): qHTS in cells in absence of CPT; DT40 Tdp1-/- hTDP1 cells, no CPT, ATP luminescence, 48 h; Potency, µM (doses to about 46.2 µM), inactives show at the highest dose activity change, negative = growth inhibition, hits mostly inhibitors; 15% of 420,000 active; also: nearly all actives have a fitted effect of over 55% in size
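No-CPT arm: Tdp1-/-;hTDP1 DT40 cells (400/well) plus compounds, incubated ≥48 hr at 37 °C. Readout CellTiter-Glo luminescence.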
Gal4-VP16 FLuc: VP16 counterscreen qHTS for inhibitors of ROR gamma transcriptional activity | 3.5% of 310,000 active | AID 2546, 2010 | Drosophila S2 Gal4-VP16 UAS-luciferase, luminescence, 20 h | Potency, µM (series often up to 53.6 µM), inactives show at the highest dose activity, negative = inhibition, actives largely listed as inhibitors;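 also: Gal4-VP16 expression switched on by copper sulfate through the metallothionein promoter; nearly all actives have a fitted effect of over 50% in size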
DT40 TDP1 CPT: qHTS for Inhibitors of human tyrosyl-DNA phosphodiesterase 1 (TDP1): qHTS in cells in presence of CPT | chicken DT40 Tdp1-/-;hTDP1 cells + 20 nM CPT, ATP luminescence, 48 h | Potency, µM (doses to about 46.2 µM), for inactives: top-dose activity change, negative = growth inhibition, usual class: inhibitors | 12% of 420,000 active | AID 686979, 2013; also: nearly all actives have a fitted effect of over 55% in size
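Cell growth measured by CellTiter-Glo luminescence after a minimum 48 h, 37 C compound exposure with 20 nM CPT in Tdp1-knockout DT40 cells stably expressing hTDP1, seeded 400/well; qHTS titration format.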
An asterisk follows results filed as active; [ ] = dose if it differs, or a comment. Hits are enriched below; roughly 19% of the tested compounds scored in any of these assays. Calls follow the shape of the dose curve; as a rule, active = well fitted curve in the direction sought with a large enough effect; inconclusive = small, poorly fitted or top-dose-only effect, or another doubt; inactive = no such curve, though single readings can be large; an effect the other way counts as inactive or inconclusive. % is scaled to controls: 0 for no effect and ±100 for the full control effect; potency is read from the fitted curve at half-maximal effect.

`CCOc1ccc2oc(C(=O)OCC(=O)NCC3CCCO3)c(C)c2c1` (stereo not given) gave TDP1 inh -5%, TDP1 cell noCPT inconclusive and DT40 TDP1 CPT -3%.
`c1ccc(C(c2ccccc2)c2noc(CN3CCC(c4ccncc4)CC3)n2)cc1` gave RORgamma inh -18%, TDP1 inh 0%, TDP1 cell noCPT inconclusive, Gal4-VP16 FLuc 3% and DT40 TDP1 CPT 21µM*.
O=C(Nc1c(C(=O)N2CCN(c3ccccn3)CC2)oc2ccccc12)c1ccc([N+](=O)[O-])cc1 was read as RORgamma inh 2%, TDP1 inh 3%, TDP1 cell noCPT inconclusive, Gal4-VP16 FLuc 2% and DT40 TDP1 CPT 23µM*.
Screening O=C(C1CCN(Cc2ccc(Cl)cc2)CC1)N1CCN(C(c2ccccc2)c2ccccc2)CC1 returned RORgamma inh inconclusive, TDP1 inh 0%, TDP1 cell noCPT 12µM*, Gal4-VP16 FLuc inconclusive and DT40 TDP1 CPT inconclusive.
O=C(Nc1ccccc1F)n1ncc2cc(Cl)ccc21 was read as RORgamma inh 2%, TDP1 cell noCPT -5%, Gal4-VP16 FLuc 2% and DT40 TDP1 CPT -12%.
Screening COC(=O)c1cc(C)nc2c1c(=O)nc(SCc1ccccc1C)n2C1CC1 returned TDP1 inh 0%, TDP1 cell noCPT inconclusive and DT40 TDP1 CPT inconclusive.
CC[C@H](C)[C@H]1CNC(=S)N1CC1CCN(CCC23CC4CC(CC(C4)C2)C3)CC1 was read as TDP1 cell noCPT 16µM* and DT40 TDP1 CPT inconclusive.
COc1ccccc1C(=O)NCC(=O)OCC(=O)Nc1cccc(S(=O)(=O)N2CCCCCC2)c1 was read as RORgamma inh 18%, TDP1 inh 5%, TDP1 cell noCPT -5%, Gal4-VP16 FLuc 10% and DT40 TDP1 CPT 1%.
Cc1ccccc1N1CCN(C2CCCN(C(=O)CCN3CCCO3)C2)CC1 (stereo not given) was read as RORgamma inh -13%, TDP1 inh 4%, TDP1 cell noCPT -10%, Gal4-VP16 FLuc -3% and DT40 TDP1 CPT 6%.
CNC(=O)CN(c1ccc(C23CC4CC(CC(C4)C2)C3)cc1)S(C)(=O)=O was read as RORgamma inh -24%, TDP1 inh 3%, TDP1 cell noCPT 26µM*, Gal4-VP16 FLuc -17%[10 µM] and DT40 TDP1 CPT inconclusive.
`O=C(CN1CCN(S(=O)(=O)c2ccc(F)c(Cl)c2)CC1)N1CCOCC1` gave TDP1 inh 4%, TDP1 cell noCPT 4% and DT40 TDP1 CPT -17%.
Screening O=C(NCC1CCCO1)c1csc(Nc2cccc3ccccc23)n1 (stereo not given) returned RORgamma inh 11µM*, TDP1 inh 8%, TDP1 cell noCPT 15µM*, Gal4-VP16 FLuc -10% and DT40 TDP1 CPT 18µM*.
Screening COc1ccccc1-c1nnc(SCC(=O)c2ccc(C3CCCCC3)cc2)n1Cc1ccco1 returned RORgamma inh -6%, TDP1 inh 7%, TDP1 cell noCPT 23µM*, Gal4-VP16 FLuc 3% and DT40 TDP1 CPT 23µM*.
CCOC(=O)C1(CC2CCCCO2)CCN(Cc2ccccc2-c2ccco2)CC1 (stereo not given) was read as RORgamma inh 1%, TDP1 inh 0%, TDP1 cell noCPT 21µM*, Gal4-VP16 FLuc 1% and DT40 TDP1 CPT inconclusive.
Cc1ccc(Nc2nnc(SCC(=O)Nc3ncc(S(=O)(=O)c4ccc([N+](=O)[O-])cc4)s3)s2)cc1 was read as RORgamma inh 27%[10 µM], TDP1 inh 2%, TDP1 cell noCPT inconclusive, Gal4-VP16 FLuc -71% and DT40 TDP1 CPT inconclusive.
`COc1ccc(S(=O)(=O)NC2(C(F)(F)F)NC(=O)N(CCc3ccc(OC)c(OC)c3)C2=O)cc1` (stereo not given) gave RORgamma inh -1%, TDP1 inh 2%, TDP1 cell noCPT inconclusive, Gal4-VP16 FLuc -1% and DT40 TDP1 CPT inconclusive.
Screening CCOc1ccc(-c2nc(N)ncc2-c2ccc(OC)cc2)c(O)c1 returned RORgamma inh 3%, TDP1 inh 5%, TDP1 cell noCPT inconclusive, Gal4-VP16 FLuc -5% and DT40 TDP1 CPT inconclusive.
`Nc1cc(S(=O)(=O)Nc2ccccc2Cl)ccc1N1CCOCC1` gave RORgamma inh inconclusive, TDP1 inh -3%, TDP1 cell noCPT inconclusive, Gal4-VP16 FLuc inconclusive and DT40 TDP1 CPT inconclusive.
For O=c1[nH]c(SCc2ccccc2F)nc2ccccc12 the results were RORgamma inh 25%, TDP1 inh 5%, TDP1 cell noCPT inconclusive, Gal4-VP16 FLuc -4% and DT40 TDP1 CPT inconclusive.
COC(=O)[C@@]12CCCCN1[C@H](c1ccc(-c3cc(C(C)=O)cs3)c(OC)c1)[C@H]1C(=O)N(C)C(=O)[C@H]12 was read as TDP1 inh -1%, TDP1 cell noCPT 2.9µM* and DT40 TDP1 CPT 4.1µM*.
CC(=O)NC1=NC(=O)/C(=C/c2cc(C)n(-c3cccc(C(=O)O)c3)c2C)S1 was read as RORgamma inh -6%, TDP1 inh 3.5µM*, TDP1 cell noCPT inconclusive, Gal4-VP16 FLuc -8% and DT40 TDP1 CPT 2%.
`CN1CCN(C(=O)Cn2ncc3c4ccccc4n(Cc4ccc(Cl)cc4)c3c2=O)CC1` gave TDP1 inh 5%, TDP1 cell noCPT 10µM* and DT40 TDP1 CPT 23µM*.
For CC(C)C(c1nnnn1CCc1ccccc1)N1CCOCC1 (stereo not given) the results were RORgamma inh 27%, TDP1 inh -6%, TDP1 cell noCPT -1%, Gal4-VP16 FLuc -3% and DT40 TDP1 CPT 8%.
`CC(=O)NNc1nc(-c2ccccc2)cs1` gave RORgamma inh 2%, TDP1 inh 5%, TDP1 cell noCPT inconclusive, Gal4-VP16 FLuc -6%[10 µM] and DT40 TDP1 CPT 21µM*.
For COc1cccc(/C=C/c2nc3ccccc3c(=O)n2-c2ccc(C)c(C)c2)c1OC the results were TDP1 inh 3%, TDP1 cell noCPT 8.2µM* and DT40 TDP1 CPT 10µM*.
CN1CCCC(OC(=O)c2ccc(C(C)(C)C)cc2)C1 (stereo not given) was read as RORgamma inh 10%, TDP1 cell noCPT -17%, Gal4-VP16 FLuc 2% and DT40 TDP1 CPT -12%.
CCC(=O)N1CCc2cc(CNS(=O)(=O)c3ccc(NC(=O)CC(C)C)cc3)ccc21 was read as TDP1 inh 3%, TDP1 cell noCPT 18µM* and DT40 TDP1 CPT 21µM*.
Fc1ccc(-n2c(Cc3ccccc3)nnc2SCc2nc(-c3cccs3)no2)cc1 was read as RORgamma inh inconclusive, TDP1 inh 2%, TDP1 cell noCPT inconclusive, Gal4-VP16 FLuc inconclusive and DT40 TDP1 CPT inconclusive.
Cn1c(=O)c2c(nc(Sc3ncccn3)n2Cc2ccccc2Cl)n(C)c1=O was read as RORgamma inh -2%, TDP1 inh 9%, TDP1 cell noCPT inconclusive, Gal4-VP16 FLuc -12% and DT40 TDP1 CPT inconclusive.
`Cc1c(C(=O)Nc2ccc(F)cc2)cn2c(nc3ccccc32)c1C#N` gave RORgamma inh 20%, TDP1 cell noCPT -28%, Gal4-VP16 FLuc -11% and DT40 TDP1 CPT -28%.
